“And” between values parts separate entries of the source, which are not always exact repeats. Identical values can stand only once. Inconclusive results are not listed. The source made the active and inactive calls. How the source made its calls, unless noted: active means hit-call score of the fitted dose curve at least 0.9, where 1 is the maximum; inactive means score below 0.9.
What was measured:
[1] = read-out: Vascular cell adhesion molecule 1 (VCAM1), VCAM1 (gene 7412); test: BSK_LPS_VCAM1: BioMAP Diversity Plus: LPS Assay for Vascular cell adhesion molecule 1 (VCAM1) Biomarker Activity (AID 2283086); conditions: primary human HUVEC with PBMC; actives raise or lower the signal
Outline: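 HUVEC + PBMC co-culture, LPS system; compound 24 h; VCAM-1 by ELISA; bidirectional fit vs DMSO control; parallel SRB (0.1%, TCA-fixed, 560 nm) for cytotoxicity.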

CD40, CD40 (gene 958) = test: BSK_SAg_CD40: BioMAP Diversity Plus: SAg Assay for CD40 Biomarker Activity (AID 2283088); conditions: primary human HUVEC with PBMC; actives raise or lower the signal
Outline: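 Endpoint derived by fitting increases or decreases versus DMSO controls. CD40 is detected by fluorescence ELISA in a human vascular co-culture of endothelium and PBMC at 24 h.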

CD69, CD69 (gene 969) = test: BSK_SAg_CD69: BioMAP Diversity Plus: SAg Assay for CD69 Biomarker Activity (AID 2283089); conditions: primary human HUVEC with PBMC; actives raise or lower the signal;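 on AC50: cell surface CD69 protein quantified by ELISA with fluorescence detection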
Outline: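 Values derive from bidirectional fitting relative to DMSO vehicle. Cells: umbilical vein endothelium plus peripheral blood mononuclear cells, treated 24 h before fluorescent ELISA for CD69.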

[2] = read-out: Monocyte Chemoattractant Protein-1 (MCP1), CCL2 (gene 6347); test: BSK_SAg_MCP1: BioMAP Diversity Plus: SAg Assay for Monocyte Chemoattractant Protein-1 (MCP1) Biomarker Activity (AID 2283090); conditions: primary human HUVEC with PBMC; actives raise or lower the signal
Outline: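 MCP-1 levels in the endothelial–PBMC SAg co-culture were quantified by ELISA at 24 h post-dosing; both increases and decreases versus DMSO scored. Cytotoxicity monitored by SRB total protein in parallel cultures.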

[3] = read-out: E-selectin (Homo sapiens) (UniProt P16581); test: BSK_SAg_Eselectin: BioMAP Diversity Plus: SAg Assay for Eselectin Biomarker Activity (AID 2283091); conditions: primary human HUVEC with PBMC; actives raise or lower the signal
Outline: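 Endpoint values derive from bidirectional fitting relative to DMSO, using ELISA-measured E-selectin in a human vascular co-culture (umbilical vein endothelium plus PBMC) sampled 24 h after dosing.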

[4] = BSK_SAg_PBMCCytotoxicity: PBMC Cytotoxicity Assessment in the BioMAP Diversity Plus: SAg Assay (AID 2283093); conditions: primary human HUVEC with PBMC;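 further: PBMC viability measured as Alamar Blue reduction fluorescence at 546/580 nm; fitted both ways against DMSO so a hit may be loss or gain of signal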;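 on AC50: PBMC superantigen activated with SEB plus TSST-1 one hour after compound addition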
Outline: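 Human umbilical vein endothelial cells co-cultured with PBMC; PBMC (75,000/well) pre-treated with compound 1 h, then activated with SEB and TSST-1 (20 ng/mL final each) for 90 h. Alamar Blue added 6 h, fluorescence 546/580 nm; bidirectional fit versus DMSO.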

[5] = read-out: Interleukin-8 (IL8), CXCL8 (gene 3576); test: BSK_SAg_IL8: BioMAP Diversity Plus: SAg Assay for Interleukin-8 (IL8) Biomarker Activity (AID 2283094); conditions: primary human HUVEC with PBMC; actives raise or lower the signal
Outline: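 ELISA read-out of IL-8 in a primary human vascular co-culture (umbilical vein endothelium plus PBMC), taken 24 h after compound addition. Values derive from bidirectional fits against DMSO negative controls.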

[6] = BSK_SAg_Proliferation: Cell Proliferation Assessment in the BioMAP Diversity Plus: SAg Assay (AID 2283095); conditions: primary human HUVEC with PBMC;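 further: relative cell number as total protein by SRB absorbance in sub-confluent culture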
Outline: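 Cells (endothelium plus PBMC, human primary) were dosed with chemical, cultured 96 h, fixed in 10% TCA and stained with 0.1% SRB. Absorbance at 560 nm gave relative protein, fitted bidirectionally relative to DMSO.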

[7] = BSK_SAg_SRB: Viability Assessment in the BioMAP Diversity Plus: SAg Assay (AID 2283096); conditions: primary human HUVEC with PBMC;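 further: cells read one day after compound addition; hits may be either gain or loss of signal compared with DMSO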
Outline: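 Endothelial/PBMC primary human co-culture; compound 24 h; fix 10% TCA, stain 0.1% SRB, A560; protein content as cytotoxicity proxy; bidirectional curve fit, DMSO = baseline.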

[8] = biological target: human CYP2C9, CYP2C9 (gene 1559) (UniProt P11712); test: NVS_ADME_hCYP2C9: NovaScreen (NVS) CYP450-related Enzyme Activity (ADME) Assay for human CYP2C9 (AID 2283108; active means hit-call score of the fitted dose curve at least 0.9, where 1 is the maximum)
human CYP2C9, CYP2C9 (gene 1559), sequence (P11712 whole entry, looked up): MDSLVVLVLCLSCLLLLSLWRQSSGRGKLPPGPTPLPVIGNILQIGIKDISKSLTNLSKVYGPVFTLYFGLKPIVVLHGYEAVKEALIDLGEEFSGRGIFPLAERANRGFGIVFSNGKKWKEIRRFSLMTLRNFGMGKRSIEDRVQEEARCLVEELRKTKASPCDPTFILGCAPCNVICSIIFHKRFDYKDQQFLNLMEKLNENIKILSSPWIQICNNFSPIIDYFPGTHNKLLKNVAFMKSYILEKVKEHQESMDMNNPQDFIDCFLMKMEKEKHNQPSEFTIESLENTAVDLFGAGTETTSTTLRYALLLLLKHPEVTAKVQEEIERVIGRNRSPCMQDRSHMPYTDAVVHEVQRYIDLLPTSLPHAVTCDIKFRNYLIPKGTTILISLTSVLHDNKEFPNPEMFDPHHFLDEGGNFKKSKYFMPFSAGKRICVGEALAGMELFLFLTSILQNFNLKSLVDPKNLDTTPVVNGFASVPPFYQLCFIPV
Outline: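 Cell-free assay of recombinant human CYP2C9 produced in Sf9 cells, with enzyme activity read by fluorescence intensity 0.75 h after compound addition. Loss of signal versus an acetonitrile negative control indicates inhibition. Primary screen used 10 uM in duplicate; actives were retested in concentration series.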

[9] = biological target: Cytochrome P450 2C19 (Homo sapiens) (UniProt P33261); test: NVS_ADME_hCYP2C19: NovaScreen (NVS) CYP450-related Enzyme Activity (ADME) Assay for human CYP2C19 (AID 2283113; active means hit-call score of the fitted dose curve at least 0.9, where 1 is the maximum;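 further: potency for inhibition seen as loss of fluorescent signal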)
Outline: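 Biochemical CYP2C19 inhibition screen: insect-cell recombinant protein plus fluorescent substrate, 1 h, fluorescence intensity. Acetonitrile defined baseline activity. Single 10 uM concentration in duplicate, with concentration-response follow-up for actives.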

[10] = biological target: human Ephrin type-A Receptor 1 (EphA1), EPHA1 (gene 2041) (UniProt P21709); test: NVS_ENZ_hEphA1: NovaScreen (NVS) Enzymatic Assay for human Ephrin type-A Receptor 1 (EphA1) (AID 2283158; active means hit-call score of the fitted dose curve at least 0.9, where 1 is the maximum;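 further: activity is signal loss versus DMSO meaning EphA1 kinase inhibition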)
human Ephrin type-A Receptor 1 (EphA1), EPHA1 (gene 2041), sequence (P21709 whole entry, looked up): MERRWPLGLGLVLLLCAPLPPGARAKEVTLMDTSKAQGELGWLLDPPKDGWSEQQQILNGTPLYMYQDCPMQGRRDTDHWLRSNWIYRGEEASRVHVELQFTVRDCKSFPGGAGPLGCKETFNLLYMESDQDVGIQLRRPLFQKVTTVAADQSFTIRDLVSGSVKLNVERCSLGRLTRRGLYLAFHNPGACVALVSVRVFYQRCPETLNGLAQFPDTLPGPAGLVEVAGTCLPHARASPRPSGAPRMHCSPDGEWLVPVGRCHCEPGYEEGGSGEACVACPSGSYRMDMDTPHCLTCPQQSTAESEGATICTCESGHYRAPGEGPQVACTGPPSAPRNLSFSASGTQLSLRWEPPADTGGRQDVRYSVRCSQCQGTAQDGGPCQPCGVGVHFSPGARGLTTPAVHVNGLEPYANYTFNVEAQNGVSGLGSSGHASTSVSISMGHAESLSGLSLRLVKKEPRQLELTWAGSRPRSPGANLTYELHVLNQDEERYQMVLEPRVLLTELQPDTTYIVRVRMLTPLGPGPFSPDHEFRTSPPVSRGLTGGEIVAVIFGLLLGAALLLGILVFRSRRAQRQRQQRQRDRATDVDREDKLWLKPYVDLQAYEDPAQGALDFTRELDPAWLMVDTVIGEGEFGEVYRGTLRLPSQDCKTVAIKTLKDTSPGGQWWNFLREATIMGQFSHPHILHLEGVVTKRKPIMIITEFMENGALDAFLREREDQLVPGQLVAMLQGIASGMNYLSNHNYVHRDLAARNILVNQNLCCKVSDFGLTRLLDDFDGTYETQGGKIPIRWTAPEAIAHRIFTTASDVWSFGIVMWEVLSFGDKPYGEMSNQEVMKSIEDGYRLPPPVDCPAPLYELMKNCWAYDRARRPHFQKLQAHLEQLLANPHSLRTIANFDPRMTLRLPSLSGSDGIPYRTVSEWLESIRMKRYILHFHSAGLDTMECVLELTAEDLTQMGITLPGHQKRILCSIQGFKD
Outline: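 Here the EphA1 protein is recombinant and the substrate fluorescent, with electrophoretic separation before fluorescence detection at 1 hour. Signal loss against DMSO defines activity; plate controls included; follow-up concentration series reach 50 uM.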

[11] = biological target: human Phosphodiesterase 10 (PDE10), PDE10A (gene 10846) (UniProt Q9Y233); test: NVS_ENZ_hPDE10: NovaScreen (NVS) Enzymatic Assay for human Phosphodiesterase 10 (PDE10) (AID 2283195; active means hit-call score of the fitted dose curve at least 0.9, where 1 is the maximum)
human Phosphodiesterase 10 (PDE10), PDE10A (gene 10846), sequence (Q9Y233 whole entry, looked up): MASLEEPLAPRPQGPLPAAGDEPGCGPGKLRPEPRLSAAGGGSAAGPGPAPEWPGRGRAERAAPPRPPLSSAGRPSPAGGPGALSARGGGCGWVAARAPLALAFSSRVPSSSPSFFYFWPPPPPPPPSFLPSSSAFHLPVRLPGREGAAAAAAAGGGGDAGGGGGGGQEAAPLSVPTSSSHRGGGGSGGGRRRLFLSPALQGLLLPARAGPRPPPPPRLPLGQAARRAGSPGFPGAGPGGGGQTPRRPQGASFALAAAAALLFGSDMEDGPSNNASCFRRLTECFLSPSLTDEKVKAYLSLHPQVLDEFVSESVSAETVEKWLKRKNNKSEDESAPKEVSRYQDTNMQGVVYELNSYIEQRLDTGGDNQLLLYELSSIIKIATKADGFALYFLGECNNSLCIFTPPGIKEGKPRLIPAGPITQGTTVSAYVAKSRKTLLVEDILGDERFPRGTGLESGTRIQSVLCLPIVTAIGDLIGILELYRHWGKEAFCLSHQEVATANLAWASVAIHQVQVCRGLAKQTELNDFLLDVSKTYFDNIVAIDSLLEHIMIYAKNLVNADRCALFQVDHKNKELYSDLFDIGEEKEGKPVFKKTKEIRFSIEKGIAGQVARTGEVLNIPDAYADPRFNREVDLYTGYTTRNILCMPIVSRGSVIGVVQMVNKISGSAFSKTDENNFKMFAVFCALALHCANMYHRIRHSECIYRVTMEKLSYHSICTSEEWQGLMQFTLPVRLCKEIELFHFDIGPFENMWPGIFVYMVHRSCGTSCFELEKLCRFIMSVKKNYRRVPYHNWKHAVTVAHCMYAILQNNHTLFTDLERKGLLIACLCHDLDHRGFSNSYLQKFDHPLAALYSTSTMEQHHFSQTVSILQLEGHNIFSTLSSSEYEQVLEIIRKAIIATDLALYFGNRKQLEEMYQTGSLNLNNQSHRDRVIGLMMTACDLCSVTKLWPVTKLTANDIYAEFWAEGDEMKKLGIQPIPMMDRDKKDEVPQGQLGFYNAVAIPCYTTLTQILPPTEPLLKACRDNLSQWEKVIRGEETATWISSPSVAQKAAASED
Outline: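 Fluorescence/mobility-shift readout of PDE10A enzyme activity, taken 1 h post-dosing. Primary screen in duplicate at 25 uM; actives (e.g. ≥30% inhibition) retested as singleton concentration-response, top concentration 50 uM.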

[12] = biological target: human CYP2D6, CYP2D6 (gene 1565) (UniProt P10635); test: NVS_ADME_hCYP2D6: NovaScreen (NVS) CYP450-related Enzyme Activity (ADME) Assay for human CYP2D6 (AID 2283107; active means hit-call score of the fitted dose curve at least 0.9, where 1 is the maximum)
human CYP2D6, CYP2D6 (gene 1565), sequence (P10635 whole entry, looked up): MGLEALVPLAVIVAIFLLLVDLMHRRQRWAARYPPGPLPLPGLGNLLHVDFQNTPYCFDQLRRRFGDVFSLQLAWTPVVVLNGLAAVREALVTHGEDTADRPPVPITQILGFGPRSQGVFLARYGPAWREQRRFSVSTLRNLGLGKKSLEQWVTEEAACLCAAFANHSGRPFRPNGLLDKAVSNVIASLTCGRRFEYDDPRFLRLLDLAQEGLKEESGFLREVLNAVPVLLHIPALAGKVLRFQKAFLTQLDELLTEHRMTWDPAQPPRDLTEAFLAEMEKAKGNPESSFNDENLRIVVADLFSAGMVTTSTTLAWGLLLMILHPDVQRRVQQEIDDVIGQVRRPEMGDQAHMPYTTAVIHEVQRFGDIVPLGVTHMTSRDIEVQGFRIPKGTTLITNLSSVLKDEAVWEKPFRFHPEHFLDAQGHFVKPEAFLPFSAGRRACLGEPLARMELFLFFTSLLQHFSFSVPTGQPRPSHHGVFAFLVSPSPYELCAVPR
Outline: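 Biochemical fluorescence assay, insect-cell-derived enzyme. Read at 1 h; inhibition taken from loss of signal against acetonitrile. Screened at 10 uM in duplicate, with concentration series for actives.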

[13] = biological target: human Beta-secretase (BACE), BACE1 (gene 23621) (UniProt P56817); test: NVS_ENZ_hBACE: NovaScreen (NVS) Enzymatic Assay for human Beta-secretase (BACE) (AID 2283140; active means hit-call score of the fitted dose curve at least 0.9, where 1 is the maximum;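 further: hits are inhibitors that reduce fluorescent substrate signal versus DMSO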)
human Beta-secretase (BACE), BACE1 (gene 23621), sequence (P56817 whole entry, looked up): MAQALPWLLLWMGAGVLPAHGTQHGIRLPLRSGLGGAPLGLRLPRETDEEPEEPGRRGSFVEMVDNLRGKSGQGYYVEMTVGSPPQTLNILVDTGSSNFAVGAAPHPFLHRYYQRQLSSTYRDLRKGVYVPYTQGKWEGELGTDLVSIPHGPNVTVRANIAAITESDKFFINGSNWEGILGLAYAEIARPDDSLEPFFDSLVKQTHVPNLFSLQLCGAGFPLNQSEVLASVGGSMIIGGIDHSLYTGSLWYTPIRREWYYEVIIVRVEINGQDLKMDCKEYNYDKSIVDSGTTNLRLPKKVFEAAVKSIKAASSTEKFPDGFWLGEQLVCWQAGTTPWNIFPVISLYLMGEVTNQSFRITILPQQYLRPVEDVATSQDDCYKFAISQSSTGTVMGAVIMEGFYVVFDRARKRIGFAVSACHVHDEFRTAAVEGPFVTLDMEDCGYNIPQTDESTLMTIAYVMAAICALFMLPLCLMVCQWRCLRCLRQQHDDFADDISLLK
Outline: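 Compounds were first tested in duplicate at 25 uM, then actives in concentration series, against recombinant BACE1 from SF9 cells. Enzyme activity was measured by fluorescence intensity 1 hour after dosing, with DMSO as negative control.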

[14] = biological target: human Dual Specificity Protein Phosphatase 3 (DUSP3), DUSP3 (gene 1845) (UniProt P51452); test: NVS_ENZ_hDUSP3: NovaScreen (NVS) Enzymatic Assay for human Dual Specificity Protein Phosphatase 3 (DUSP3) (AID 2283152; active means hit-call score of the fitted dose curve at least 0.9, where 1 is the maximum;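 further: phosphatase activity of recombinant human DUSP3 on a fluorogenic substrate without cells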)
human Dual Specificity Protein Phosphatase 3 (DUSP3), DUSP3 (gene 1845), sequence (P51452 whole entry, looked up): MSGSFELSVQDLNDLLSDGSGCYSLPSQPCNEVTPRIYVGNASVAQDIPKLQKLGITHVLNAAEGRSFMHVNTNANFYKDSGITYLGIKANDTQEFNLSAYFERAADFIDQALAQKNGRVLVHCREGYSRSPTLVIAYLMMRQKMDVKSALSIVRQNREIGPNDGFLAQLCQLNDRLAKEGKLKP
Outline: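 Cell-free assay with recombinant human DUSP3 and fluorogenic substrate, read by fluorescence intensity. Primary screen ran duplicate at 25 uM; actives followed up in concentration series; loss of signal versus DMSO scored.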

[15] = biological target: human Matrix Metalloproteinase-9 (MMP9), MMP9 (gene 4318) (UniProt P14780); test: NVS_ENZ_hMMP9: NovaScreen (NVS) Enzymatic Assay for human Matrix Metalloproteinase-9 (MMP9) (AID 2283190; active means hit-call score of the fitted dose curve at least 0.9, where 1 is the maximum;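 further: cell-free recombinant MMP9 protease activity read by fluorescent substrate signal; active means inhibition seen as loss of fluorescence signal versus DMSO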)
human Matrix Metalloproteinase-9 (MMP9), MMP9 (gene 4318), sequence (P14780 whole entry, looked up): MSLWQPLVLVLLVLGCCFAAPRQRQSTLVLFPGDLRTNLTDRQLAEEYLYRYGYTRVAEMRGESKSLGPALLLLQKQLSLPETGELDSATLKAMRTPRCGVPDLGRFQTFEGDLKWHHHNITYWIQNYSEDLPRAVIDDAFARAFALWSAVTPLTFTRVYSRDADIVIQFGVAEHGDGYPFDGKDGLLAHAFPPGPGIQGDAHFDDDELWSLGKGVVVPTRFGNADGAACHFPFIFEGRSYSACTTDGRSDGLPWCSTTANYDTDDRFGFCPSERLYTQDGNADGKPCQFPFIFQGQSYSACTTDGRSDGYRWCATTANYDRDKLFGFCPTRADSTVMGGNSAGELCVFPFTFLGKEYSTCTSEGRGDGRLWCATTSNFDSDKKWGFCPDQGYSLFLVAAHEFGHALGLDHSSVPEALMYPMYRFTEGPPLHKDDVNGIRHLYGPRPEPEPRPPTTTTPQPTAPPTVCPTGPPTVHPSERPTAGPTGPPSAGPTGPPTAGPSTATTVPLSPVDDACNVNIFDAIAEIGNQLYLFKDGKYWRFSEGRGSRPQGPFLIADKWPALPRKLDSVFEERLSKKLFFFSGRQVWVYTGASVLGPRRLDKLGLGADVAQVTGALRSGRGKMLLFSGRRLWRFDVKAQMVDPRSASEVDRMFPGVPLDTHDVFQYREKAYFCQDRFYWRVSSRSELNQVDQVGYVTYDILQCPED
Outline: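 Screening concentration 25 uM, duplicate wells, then dose series for confirmation. Cell-free enzymatic reaction measured by fluorescence intensity 1 h post-dosing; decreased signal versus DMSO taken as activity.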

Measured: AC50

E-selectin (Homo sapiens), sequence (P16581 whole entry, looked up): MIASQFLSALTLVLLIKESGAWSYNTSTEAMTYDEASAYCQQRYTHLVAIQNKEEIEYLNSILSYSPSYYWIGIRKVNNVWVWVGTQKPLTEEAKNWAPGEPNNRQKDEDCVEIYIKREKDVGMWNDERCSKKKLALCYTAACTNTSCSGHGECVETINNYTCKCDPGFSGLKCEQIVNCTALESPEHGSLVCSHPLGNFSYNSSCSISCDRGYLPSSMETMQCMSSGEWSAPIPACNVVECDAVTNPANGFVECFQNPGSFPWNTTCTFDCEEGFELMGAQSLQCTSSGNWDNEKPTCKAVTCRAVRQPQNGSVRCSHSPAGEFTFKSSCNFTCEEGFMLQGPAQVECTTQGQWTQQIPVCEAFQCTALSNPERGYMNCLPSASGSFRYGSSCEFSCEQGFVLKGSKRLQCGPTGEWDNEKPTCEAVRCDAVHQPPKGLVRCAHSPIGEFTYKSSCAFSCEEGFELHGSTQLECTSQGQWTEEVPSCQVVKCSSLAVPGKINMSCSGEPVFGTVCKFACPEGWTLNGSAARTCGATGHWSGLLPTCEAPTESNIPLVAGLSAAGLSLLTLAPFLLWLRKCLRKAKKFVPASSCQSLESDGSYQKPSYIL

CCO[Si](C)(OCC)OCC
inactive: [1] | CD40, CD40 (gene 958) | CD69, CD69 (gene 969) | [2] | [3] | [4] | [5] | [6] | [7]

CC(C)C(=O)C(C)C
inactive: [1] | CD40, CD40 (gene 958) | CD69, CD69 (gene 969) | [2] | [3] | [4] | [5] | [6] | [7]

CC(C)(c1cc(Br)c(OCCO)c(Br)c1)c1cc(Br)c(OCCO)c(Br)c1
active: [1] 16.2 µM | CD40, CD40 (gene 958) 13.3 µM | CD69, CD69 (gene 969) 2.31 µM | [3] 1.44 µM | [6] 479 nM | [8] 0.879 µM | [9] 1.8 µM | [11] 20.2 µM
inactive: [2] | [4] | [5] | [7] | [10]

CCOC(=O)c1ccccc1C(=C1C=C(Br)C(=O)C(Br)=C1)c1cc(Br)c(O)c(Br)c1
active: [1] 20.2 µM and 19.9 µM | CD40, CD40 (gene 958) 19.4 µM and 19.1 µM | CD69, CD69 (gene 969) 15.1 µM and 15.6 µM | [2] 20.7 µM and 21 µM | [3] 20.1 µM and 18.8 µM | [5] 19 µM and 18 µM | [6] 18.3 µM and 20.1 µM | [7] 21.1 µM and 18.9 µM
inactive: [4]

CCCCCCCCCCCCCCCC[N+](C)(C)CC
inactive: [10] | [15] | [11]
active: [1] 3.79 µM | CD40, CD40 (gene 958) 10.2 µM | CD69, CD69 (gene 969) 1.78 µM | [2] 2.24 µM | [3] 2.77 µM | [4] 1.94 µM | [5] 9.75 µM | [6] 314 nM | [7] 1.69 µM | [12] 0.536 µM | [9] 2.31 µM | [13] 6.41 µM | [14] 20.8 µM

CN1C(=O)N(C)C(O)C1O (stereo not drawn)
inactive: [1] | CD40, CD40 (gene 958) | CD69, CD69 (gene 969) | [2] | [3] | [4] | [5] | [6] | [7]

C=CC(=O)OCC(Br)CBr (stereo not drawn)
active: [1] 10.9 µM | CD40, CD40 (gene 958) 11.7 µM | CD69, CD69 (gene 969) 10.2 µM | [2] 24.8 µM | [3] 8.13 µM | [4] 6.05 µM | [5] 6.6 µM | [6] 1660 nM | [7] 34.1 µM

COCc1c(C(C)C)nc(C(C)C)c(/C=C/[C@@H](O)C[C@@H](O)CC(=O)O)c1-c1ccc(F)cc1
inactive: [1] | [2] | [4]
active: CD40, CD40 (gene 958) 0.126 µM | CD69, CD69 (gene 969) 0.0293 µM | [3] 0.0215 µM | [5] 0.00783 µM | [6] 18.5 nM | [7] 0.0355 µM

COc1ccc2nc(N)sc2c1
inactive: [1] | CD40, CD40 (gene 958) | CD69, CD69 (gene 969) | [2] | [3] | [4] | [5] | [6] | [7]
active: [9] 0.319 µM
